This is an account of results in patent publication US20150152398, “Endoribonuclease and Methods of Use Thereof” (The Regents of the University of California, published 2015).

For this test, the target named is T1, TtCas6A R129A (Thermus thermophilus HB8, R129A).
T1 chain: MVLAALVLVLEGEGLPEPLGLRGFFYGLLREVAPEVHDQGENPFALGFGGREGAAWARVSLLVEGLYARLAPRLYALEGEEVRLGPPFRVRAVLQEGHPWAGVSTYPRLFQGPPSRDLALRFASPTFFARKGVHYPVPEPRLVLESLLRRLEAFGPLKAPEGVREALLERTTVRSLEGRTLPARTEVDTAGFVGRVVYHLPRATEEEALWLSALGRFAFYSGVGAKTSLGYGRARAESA
In words: EMSA; Kd in FIG. 24D only. As to conditions: chain copies: 2 inferred; label: 5'-32P (EMSA); hairpin; ssRNA. An excerpt:
FIG. 22 illustrates that TtCas6A and TtCas6B both cleave repeats R1 and R3 and retain their cleaved products. (A) Sequences and predicted secondary structures of T. thermophilus CRISPR repeats. Sites of cleavage are indicated with blue arrows. TtCas6e (TTHB192) cleaves repeat R2, while TtCas6A (TTHA0078) and TtCas6B (TTHB231) both cleave repeats R1 and R3. (B) Cleavage product binding affinities of TtCas6A and TtCas6B enzymes. Maltose binding protein (MBP)-fused TtCas6A or TtCas6B were bound to in 5′-radiolabelled, vitro transcribed R1 and R3 RNAs. Bound and unbound fractions were resolved by electrophoresis on a native polyacrylamide gel and visualized by phosphorimaging. The data for these and all subsequent binding assays were fit with standard binding isotherms (solid line). Error bars on each data point denote standard error of the mean (SEM) from three independent experiments. (C) Experiments to confirm single turnover. RNA cleavage assays were carried out at indicated protein:RNA ratios. RNA cleavage was monitored using denaturing polyacrylamide gel electrophoresis. The data from these and all subsequent endoribonuclease activity assays were fit with single exponential curves to yield first-order rate constants. (Top to bottom: FIG. 22A, SEQ ID NOs: 1, 2, 55).
To test the importance of the stem sequence for substrate RNA recognition by TtCas6A, a series of EMSAs was performed using R1 repeat-derived RNAs that carried single base pair substitutions (C-G→A-U). All mutant RNAs contained the complete 5′ segment and additional two nucleotides downstream of the cleavage site. Compared to the wild-type RNA, substitution of any of the four C-G base pairs in the stem led to about five-fold decrease in affinity (FIG. 24C). This is consistent with the observation that the lower three C-G base pairs are specifically read out by Arg129. The binding defect observed upon mutation of the closing (uppermost) base pair could be due to loss of stability of the stem-loop structure, which is determined by the closing base-pair (Serra et al, 1993). To further investigate the protein determinants of RNA binding, we tested the TtCas6A mutants H37A and R129A and performed binding assays using substrates R1 and R3 (FIG. 24D).
GUUGCAAACCUCGUUAGCCUCGUAGAGGAUUGAAAC: the binding signal was ~290 fold lower affinity than WT.

As for GUUGCAAGGGAUUGAGCCCCGUAAGGGGAUUGCGAC, the binding signal is ~260 fold lower affinity than WT.
